Experimental data from PubChem BioAssay (EPA / NIEHS).
Records with an inconclusive call do not appear. The source made the active and inactive calls. Rule for the calls: active = hit-call score of the fitted dose curve at least 0.9, where 1 is the maximum; inconclusive = response in the unintended direction; inactive = score below 0.9.

Assay: TOX21_PR_LUC_Followup_Agonist_viability: Viability Assessment in the Tox21 HEK293 Progesterone Receptor (PR) Agonism Luciferase Follow-Up Assay (AID 2283941);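 note: loss of signal means cytotoxicity so actives lower viability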
How it was run: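 Multiplexed viability endpoint of the PR agonist luciferase follow-up: HEK293-PR-A-luc cells treated 16 h at 37C, with viability scored as decrease in CellTiter-Glo ATP signal.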

Question: Which AC50 does the source give for Clc1ccc(C(c2ccccc2Cl)C(Cl)(Cl)Cl)cc1 (centres undefined) here?
Answer: 76 µM (active)

Question: With C[C@]12CCC(=O)C=C1CC[C@@H]1[C@@H]2CC[C@]2(C)C(=O)CC[C@@H]12 as the compound, how does the outcome read?
Answer: inactive

Question: With CC(C)(c1ccccc1)c1ccc(O)cc1 as the compound, how does the outcome read?
Answer: inactive

Question: Which outcome does the source give for CC(C)(O)C(=O)Nc1ccc([N+](=O)[O-])c(C(F)(F)F)c1 here?
Answer: inactive

Question: Which outcome does the source give for ClC(Cl)=C(c1ccc(Cl)cc1)c1ccc(Cl)cc1 here?
Answer: inactive

Question: For COc1ccc(O)c(C(C)(C)C)c1, which outcome is on record?
Answer: inactive

Question: With Oc1ccc(C(c2ccc(O)cc2)(C(F)(F)F)C(F)(F)F)cc1 as the compound, how does the outcome read?
Answer: inactive

Question: Which outcome does the source give for N#Cc1ccc(N(CC(N)=O)CC(F)(F)F)cc1C(F)(F)F here?
Answer: inactive

Question: For CCC(=O)O[C@H]1CC[C@H]2[C@@H]3CCC4=CC(=O)CC[C@]4(C)[C@H]3CC[C@]12C, which outcome is on record?
Answer: inactive
